Screening data as filed in PubChem BioAssay.
Calb FLC – affects C. albicans growth with fluconazole; C. albicans CaCi-2 (fluconazole-resistant clinical isolate) + fluconazole, Alamar Blue growth, 48 h; growth inhibition, % (no concentration beside the values); actives 0.57% (n = 300,000); AID 1979;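 active = growth inhibition above about 58% in most replicates, limit read from the data, passing the limit was not always enough; inconclusive = exactly half the replicates above a set limit; inactive = most replicates below a set limit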;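 note: all wells also contain fluconazole at 8 µg/ml as a sub-toxic cotreatment; 0% = median of DMSO wells and 100% = median of geldanamycin control wells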
CSC inhib – cancer stem cell inhibition; cancer stem cell-like cells viability, luminescence; actives 1.1% (n = 300,000); inhibition, % at 7.5 µM; in the data active = inhibition above about 75%; inconclusive = no clear call, values can overlap the other calls; tested in HMLE shEcad cells
Mdm2 MdmX PPI – disrupts the human Mdm2-MdmX interaction | actives 3% (n = 330,000) | SaOS-2 split-luciferase Mdm2/MdmX complementation, luminescence | inhibition, % at 8 µM | O15151+Q00987;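 active = inhibition of at least 50% at 8 µM in the primary screen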
MPTP inh – blocks calcium-induced mitochondrial swelling | AID 602449 | inhibition, % at 10 µM | actives 1.4% (n = 360,000) | isolated mouse mitochondria, Ca2+ swelling absorbance, 30 min;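 active = inhibition of 50% or more, scaled per plate between neutral and stimulator controls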;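 note: 0% = DMSO wells given calcium and 100% = 1 mM EGTA wells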
Beta apoptosis – beta cell apoptosis inhibition; AID 435005; protection from apoptosis, % (no concentration beside the values); INS-1E cytokine-induced death, ATP luminescence, 48 h; percent of positive-control rescue, neutral wells zero; actives 0.8% (n = 300,000);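 active = Every replicate reaches about 75%, or at least half do and their mean reaches it too, limit read from the data; inconclusive = At least half of replicates reach the limit but their mean does not; inactive = Under half of replicates reach the limit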;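 note: 0% = cytokine-treated negative control wells and 100% = positive control rescue; higher means more ATP so stronger rescue from cytokine killing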
Mdm2-MdmX conf – human Mdm2/MdmX binding inhibition, confirmed; inhibition, % at 8 µM; actives 55% (n = 10,000); shares compounds with Mdm2 MdmX PPI; luminescent assay; in the data active = inhibition above about 40%
FLuc counter – counter-screen for Mdm2/MdmX inhibitors: full-length luciferase. AID 504607. SaOS-2 full-length luciferase counterscreen, luminescence. actives 77% (n = 6,200). inhibition, % at 8 µM. shares compounds with Mdm2 MdmX PPI;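 active = mean inhibition at 8 µM reaching about 37%, which flags the compound as non-specific, limit read from the data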;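 note: p53-null SaOS-2 cells with luciferase driven by a doxycycline-inducible promoter; compound on cells about two nights before reading with doxycycline added after day one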
Active calls of the source: *; u = inconclusive; x = not tested or not shown. This is a sample that favours compounds with a hit; in the whole collection about 4.8% have one here.

SMILES	Calb FLC	CSC inhib	Mdm2 MdmX PPI	MPTP inh	Beta apoptosis	Mdm2-MdmX conf	FLuc counter
O=C(CSc1nc2ccc(NC(=O)CSc3nnnn3Cc3ccccc3)cc2s1)Nc1ccccc1	-7	-10	50*	13	x	15	x
COc1ccc(N=C2NN=C(c3c(C)[nH]c4ccccc34)CS2)cc1	0	101*	54*	2	24	26	x
CO[C@H]1CN(C)C(=O)c2cc(NC(=O)c3ccccc3)ccc2OC[C@H](C)NC[C@@H]1C	x	x	x	-3	x	x	x
Cc1ccc(S(=O)(=O)N2[C@H](CC(=O)OCc3ccccc3)OC[C@@H]2C(C)C)cc1	x	x	x	0	x	x	x
CCOc1ccccc1NC(=O)CCSc1nc2n[nH]c(C)c2c(=N)n1-c1ccccc1Cl	1	13	28	6	9	x	x
Cc1cc(NC(=O)/C(C#N)=C\c2ccc(-c3ccc(SC(F)F)cc3)o2)n(-c2ccccc2)n1	x	x	x	4	x	x	x
Cn1c2ccccc2c(=O)c2c(=O)n(C3CCCCC3)c(-c3ccco3)nc21	-4	10	80*	5	x	66*	90*
O=C(NCc1ccccn1)c1ccco1	-7	-11	-11	-2	-5	x	x
CCn1c2ccccc2c2cc(NC(=O)c3ccc(=O)oc3)ccc21	3	4	34	10	-8	x	x
COc1ccc(NC(=O)c2ccc(CN(c3cc(Cl)ccc3C)S(=O)(=O)c3ccccc3)cc2)cc1OC	-10	21	8	1	-2	x	x
Cc1ccc(N=c2oc3cc(O)ccc3cc2C(N)=O)cc1	0	34	84*	24	4	53*	17
Cc1ccc(S(=O)(=O)C[C@@H]2OC[C@H](CO)N2S(=O)(=O)c2ccc(C)cc2)cc1	x	x	x	9	x	x	x
Cc1ccccc1Sc1ncnc2onc(C)c12	4	4	17	2	-12	x	x
COc1ccccc1CNC(=O)c1cc(C(=O)CC(C)C)c[nH]1	-7	-3	-9	0	1	x	x
Cc1cn([C@H]2C[C@H](O)[C@@H](CCC(=O)NCc3cccc4ccccc34)O2)c(=O)[nH]c1=O	x	x	x	-2	x	x	x
c1ccc(CNc2nc(-c3ccccn3)nc3ccccc23)cc1	-10	50	78*	0	106*	78*	23
CCCCOc1ccc(C(=O)C(CN2CCOCC2)c2ccccc2)cc1 (stereo unspecified)	-3	111*	94*	-4	67	74*	21
CC(NC(=O)CCNC(=O)c1ccco1)c1ccccc1 (stereo unspecified)	-2	-14	5	0	-4	x	x
COc1ccc(NC(=O)CN2CCC(NC(=O)c3ccco3)CC2)c([N+](=O)[O-])c1	2	-2	9	-1	-8	x	x
CSc1nccc(-c2nn(-c3ccc(C)cc3)ccc2=O)n1	1	50	51*	-1	2	73*	59*
O=[N+]([O-])c1cc(NCCO)c(N2CCCCCC2)c2nonc12	-12	-3	-11	0	5	x	x
C/C=C/c1cc(CN2CCN(c3ccccc3)CC2)c(O)c(OC)c1	-4	22	82*	1	5	45*	83*
CCCC(=O)OCCNc1cc(Sc2nc3ccccc3[nH]2)c2nonc2c1[N+](=O)[O-]	-6	4	96*	0	4	99*	53*
N#C/C(=C(/O)CSc1ccccc1C(=O)O)c1nc2ccccc2s1	u	-5	19	0	x	x	x
O=C(C[C@H]1C[C@H](C(=O)N2CCOCC2)[C@@]2(CCC3CCCC3)c3[nH]c4ccc(Cl)cc4c3CCN2C1=O)NCC12CC3CC(CC(C3)C1)C2	x	x	84*	-1	x	70*	21
CCN(CC)c1ccc(N)cc1	x	23	80*	49	108*	15	x
COc1cccc(-c2c(-c3cc(OC)cc(OC)c3)n(C)c3ccc(-c4cnc(N5CCOCC5)nc4)cc23)c1	x	42	71*	0	-3	-6	x
O=C(COc1ccc2c(c1)OCO2)Nc1ccc2c(c1)oc1ccccc12	9	-5	50*	-3	1	-19	x
